DUSP3 inh: VHR1 phosphatase inhibitors, primary screen, biochemical, colorimetric, HTS | AID 1992, 2009 | inhibition, % at 20 µM | Dual specificity protein phosphatase 3 (Homo sapiens), P51452 | 50,000 tested, 0.7% active | recombinant VHR phosphatase, colorimetric substrate read-out; in the data active means inhibition above about 60%
Target sequence (P51452 whole entry, looked up): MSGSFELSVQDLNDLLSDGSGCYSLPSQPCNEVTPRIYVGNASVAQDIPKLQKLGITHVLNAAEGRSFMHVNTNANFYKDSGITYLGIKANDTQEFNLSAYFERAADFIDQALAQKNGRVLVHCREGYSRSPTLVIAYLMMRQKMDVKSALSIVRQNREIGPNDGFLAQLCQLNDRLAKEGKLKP
* hit, by the source's call. This is one part of a sample in which hits are shown more often than they occur.

SMILES | DUSP3 inh
O=C1NC(=S)N(c2cccc(Cl)c2)C(=O)/C1=C\C=C\c1ccccc1[N+](=O)[O-] | 88.0*
CCOC(=O)c1c(-c2ccccc2)oc2ccc(OC(C)C(=O)OCC)cc12 (centres undefined) | 6.0
N/C(=N\OC(=O)c1ccc(Br)cc1)c1cccnc1 | -22.3
CCCOc1ccc(C(=O)NCCCCCC(=O)O)cc1 | -15.3
O=C(Nc1cc(Cl)ccc1Cl)c1ccc(Cl)c(Cl)c1 | -25.8
O=C(O)C1C2CC/C=C\CC/C=C/CCC21 (centres undefined) | 17.9
O=C(Nc1ccccc1)c1ccc(-n2cnnn2)cc1 | 0.0
CCOC(=O)C1=C(C)NC(=S)NC1c1cc([N+](=O)[O-])ccc1O (centres undefined) | 11.9
CC1=C(C(=O)OC2CCCC2)C(c2cccc(Cl)c2Cl)C2=C(CC(C)(C)CC2=O)N1 (centres undefined) | -3.6
CC1CCN(C(=O)c2ccc(Br)cc2)CC1 | -20.6
O=C1C(=O)N(c2nc3ccccc3s2)C(c2ccccc2Cl)/C1=C(/O)c1ccccc1 (centres undefined) | -1.5
Nc1ccc(Oc2ccc(N)cc2)cc1 | 10.0
Cc1cc(=O)oc2cc(OCC(=O)Nc3sc4c(c3C(N)=O)CCC4)ccc12 | 77.9*
CC1=C(C(=O)OC(C)C)C(c2ccccc2F)CC(=O)N1 (centres undefined) | 117.7*
Cc1ccc(/C=C(\C#N)c2nc(-c3cccc([N+](=O)[O-])c3)cs2)o1 | 21.0
Cc1ccc(S(=O)(=O)N/N=C/C=C/c2ccc(N(C)C)cc2)cc1[N+](=O)[O-] | -8.5
CN(C)c1ccc(/C=C/C=C/c2cc[n+](CCCS(=O)(=O)[O-])cc2)cc1 | 99.8*
Cc1ccc(Nc2ccc([N+](=O)[O-])c3nonc23)cc1 | -1.2
O=C1CC(c2ccccc2)CC2=C1C(c1ccc(F)c(Br)c1)Nc1ccccc1N2 (centres undefined) | -5.7
Cc1cccc(OCC(=O)n2cnnc2N)c1 | -13.5
C=CCN1C(=O)/C(=C\c2ccc(-c3ccc([N+](=O)[O-])cc3Cl)o2)C(=O)NC1=S | 18.3
Cc1ccc(-c2cc3nc(C)c(Cl)c(C)n3n2)cc1 | 1.1
Cc1cc(NS(=O)(=O)c2ccc(NC(=O)c3cc(Cl)cc(Cl)c3)cc2)no1 | -27.9
O=C(COc1ccccc1)Nc1ccc(Br)c(Cl)c1 | 4.4
CCCN=C(C)C1=C(O)C(C(=O)OC)C(C)(C)CC1=O (centres undefined) | 1.3
SMILES | DUSP3 inh
CCc1ccc(C2Nc3ccccc3NC3=C2C(=O)CC(c2ccc(OC)c(OC)c2)C3)cc1 (centres undefined) | 115.4*
CCN1C(=O)/C(=C/c2ccc(C)o2)C(=O)NC1=S | 37.1
O=C(NN1C(=O)/C(=C/c2cc3c(cc2[N+](=O)[O-])OCO3)SC1=S)c1ccccc1Cl | 9.8
C=CCN1C(=O)/C(=C\c2ccc(-c3ccc([N+](=O)[O-])cc3Br)o2)C(=O)NC1=S | 30.4
COc1cc([N+](=O)[O-])ccc1-c1ccc(/C=C2\C(=O)NC(=O)N(c3ccc(C)c(C)c3)C2=O)o1 | -6.3
NNC(=O)COc1ccc2c(c1Br)CCCC2 | -15.9
CC1=C(C(=O)OCCc2ccccc2)C(c2ccccc2OC(C)C)CC(=O)N1 (centres undefined) | -4.9
CCOc1ccc(C(=O)Nc2cccc(NC(=O)c3cccc(Cl)c3)c2)cc1Cl | -19.2
Cc1ccc(C=C2C(=O)NC(=S)N(c3ccccc3Cl)C2=O)o1 | -4.8
CCCCn1c(O)c(C2=c3ccccc3=NC2=O)sc1=S | -8.3
Nc1ccc(Oc2ccc(N)c(N)c2)cc1N | 75.4*
Cc1cc(Nc2ccc([N+](=O)[O-])cc2)nc(-c2ccccc2O)n1 | -26.8
CCOc1ccc(-c2c(C)sc(N)c2C(=O)OC(C)C)cc1 | 13.8
O=C(COc1ccc2ccccc2c1)Nc1ccc(Br)c(Cl)c1 | 114.0*
CC(C)COc1ccc(/C=C2\SC(=S)NC2=O)cc1 | -7.9
Cc1ccc(C(=O)Nc2sc3c(c2C(=O)N2CCCCCC2)CCC(C)C3)cc1 (centres undefined) | 2.7
Cc1c(Cc2ccccc2)c(=O)oc2cc(OCc3ccc([N+](=O)[O-])cc3)ccc12 | 9.8
CCC1CCc2c(sc(NC(=O)c3ccc(Br)o3)c2C(=O)OC)C1 (centres undefined) | -14.5
COc1ccc(C2CC(=O)C3=C(C2)Nc2ccccc2NC3c2ccc3ccccc3c2)cc1 (centres undefined) | 10.6
CCOc1ccccc1NC(=O)C1C2CCC3C(CCC21)C3(Cl)Cl (centres undefined) | 119.3*
O=C(Sc1nc2ccccc2[nH]1)c1ccccc1 | 8.0
CCOc1cc(-c2ccc(O)cc2)cc(=O)c2c(C)oc(C)c12 | -12.0
NC(=O)c1c(-c2ccc(Cl)cc2)csc1N | 66.6*
O=C1N=c2ccccc2=C1c1sc(=S)n(Cc2ccco2)c1O | 4.6
Cc1ccc(C(=O)/C(=C/c2ccc(-c3cccc([N+](=O)[O-])c3)o2)c2nc3ccccc3o2)cc1 | -2.7
SMILES | DUSP3 inh
CCN1C(=O)/C(=C/c2cccn2C)C(=O)NC1=S | 65.9*
CCOc1ccc(C(NC=O)c2ccc(OC)c(OC)c2)cc1 (centres undefined) | -9.4
CCOc1ccc(N2C(=O)CC(N3CCC(Cc4ccccc4)CC3)C2=O)cc1 (centres undefined) | -8.6
COc1ccc(C2CC(=O)C3=C(C2)Nc2ccccc2NC3c2coc3c(Cl)cc(Cl)cc3c2=O)cc1 (centres undefined) | 105.2*
O=C(CSc1nnnn1-c1ccccc1)Nc1ccc([N+](=O)[O-])cc1 | -4.4
NC(=O)c1ccc(NC(=O)C23CC4CC(CC(C4)C2)C3)cc1 | -15.9
CCC(=O)N1c2ccccc2NC2=C(C(=O)CC(c3ccc(OC)cc3)C2)C1c1ccccc1 (centres undefined) | -6.3
CC(=C1C(=O)c2ccccc2C1=O)N1CCN(c2ccc([N+](=O)[O-])cc2)CC1 | -30.0
O=C(Nc1cccc2ccccc12)C1C(c2ccccc2)=C1c1ccccc1 | 100.3*
O=C1NC(=S)N(c2ccc(Br)cc2)C(=O)/C1=C/c1ccc(-c2ccccc2C(=O)O)o1 | 18.2
O=C(NC(=S)Nc1ccc2oc3ccccc3c2c1)c1ccccc1 | 7.0
Cc1ccc(COc2ccc3c(c2)oc(=O)c2ccccc23)cc1 | -14.2
CCOC(=O)c1sc(N/N=C/c2cccc(O)c2)nc1C | 96.7*
COc1cc(NC(=O)c2ccc(OCc3ccccc3)cc2)ccc1NC(=O)c1ccco1 | 14.5
Cc1ccc(C)c(N=C2NC(=O)/C(=C/c3ccc(N4CCOCC4)cc3)S2)c1 | 1.7
Cn1cccc1/C=C1/C(=O)NC(=S)N(c2cccc(Cl)c2)C1=O | 75.3*
Cc1cc(Br)ccc1N1C(=O)/C(=C/c2ccc(N(C)C)cc2)C(=O)NC1=S | 69.1*
CCOC(=O)c1sc(NC(=O)c2ccccc2C)nc1C | -9.8
O=C(O)c1ccc(-c2cc(Cl)ccc2Cl)o1 | 2.4
COc1ccc(C(=O)Nc2ccc(S(=O)(=O)Nc3cc(C)on3)cc2)c(OC)c1 | 109.8*
O=C(NC1CCCC1)c1ccc(CN(c2ccccn2)S(=O)(=O)c2ccccc2)cc1 | -23.8
O=C1NC(=S)N(c2ccc(Cl)c(Cl)c2)C(=O)/C1=C/c1cccs1 | 7.3
COc1ccc(N2C(=O)/C(=C/c3ccc(-c4cc(C(=O)O)ccc4Cl)o3)C(=O)NC2=S)cc1 | -8.0
O=C1C=C(NNC(=O)c2ccc(Cl)cc2)CCC1 | 13.4
C=CCN1C(=O)NC(=O)C(=Cc2cccn2C)C1=O | -6.0
O=C(Oc1ccc(-n2cnnn2)cc1)N1CCOCC1 | 113.1*
COc1ccc(N2C(=O)CC(SC(=NCc3ccc(Cl)cc3)Nc3ccccc3)C2=O)cc1 (centres undefined) | -13.8
COc1cc(NC(=O)c2ccco2)cc(OC)c1 | -9.3
Cc1cccc(NC(=O)C(=O)NCCc2ccc(F)cc2)c1C | -15.4
CC(/C=C/c1ccc2ccccc2c1)=C\C(=O)O | -10.1

Source: PubChem BioAssay (Sanford-Burnham Center for Chemical Genomics)
